Screening results as filed in PubChem BioAssay.
HTT-AS promoter – activators of huntingtin-antisense promoter activity | HEK293 HTT-AS promoter firefly luciferase reporter, 24 h; response scale: percent change from vehicle, -100% = no light | Potency, µM (doses to about 57.5 µM), for the others: at the top dose activity change, positive = activation, hits mostly activators | 48,000 compounds, 0.24% hits | AID 1508624; further: potency means the concentration at half of the fitted maximal effect; nearly all actives have a fitted effect of over 55% in size
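Luminescence was read after Dual-Glo reagent and a 10 min room-temperature incubation. Values were normalized to vehicle (0% activity) and zero RLU (-100% activity). Reporter HEK293 cells had been exposed to compounds (up to 57.5 uM final) for 24 h.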
DRV1 agonist – activates human resolvin D1 receptor GPR32 | 48,000 compounds, 2.5% hits | activation, % at 76.9 µM | O75388 | CHO-K1 GPR32 beta-arrestin PathHunter luminescence, 90 min; zero percent set by DMSO-only wells;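 active means activation of at least 60% and not above a set upper limit, about 1 call in 100 departs from these limits; inconclusive means activation of 40% to 60%, or above that upper limit; inactive means activation under 40%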; further: 0% is about no effect
Target sequence (O75388 whole entry, looked up): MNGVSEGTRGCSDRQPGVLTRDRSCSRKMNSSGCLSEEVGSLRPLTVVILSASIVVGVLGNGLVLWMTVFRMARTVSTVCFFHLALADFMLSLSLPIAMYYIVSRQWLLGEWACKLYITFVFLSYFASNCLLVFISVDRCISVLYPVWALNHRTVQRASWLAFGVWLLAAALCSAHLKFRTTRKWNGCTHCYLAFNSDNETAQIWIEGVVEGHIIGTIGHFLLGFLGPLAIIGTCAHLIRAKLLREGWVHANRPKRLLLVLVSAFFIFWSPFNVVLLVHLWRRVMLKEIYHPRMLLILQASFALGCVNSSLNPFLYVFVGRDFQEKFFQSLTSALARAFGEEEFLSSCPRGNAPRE
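Readings come from a cell-based beta-arrestin complementation format: CHO-K1 GPR32 stable cells (2,500/well) treated 90 min with compounds, then beta-Gal substrate added for 1 h before chemiluminescence imaging.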
HTT prom inh – HTT promoter inhibition. 48,000 compounds, 0.93% hits. Potency, µM (series often up to 57.5 µM), for inactives: at the top dose activity change, negative = inhibition, actives largely listed as inhibitors. HEK293 HTT promoter firefly luciferase reporter, 24 h. AID 1508623; further: potency means the concentration at half of the fitted maximal effect; nearly all actives have a fitted effect of over 50% in size
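Firefly luciferase signal from promoter-reporter HEK293 cells was scaled between vehicle (0%) and zero RLU (-100%). Compounds were tested at final concentrations of up to 57.5 uM over 24 h at 37 degrees C. PTC124 at 50 uM final served as control inhibitor.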
* marks the source's active call; other numbers are inactive results; ? = inconclusive; . = not tested or not shown; [ ] = dose if it differs, or a comment. In the library only some 3.7% were active in any assay of this set; here they are far more common. Unless noted, the call rests on the fitted dose curve; in most records, active means well fitted curve in the direction sought with a large enough effect; inconclusive means small, poorly fitted or top-dose-only effect, or another doubt; inactive means no such curve, though single readings can be large; an effect the other way counts as inactive or inconclusive.

SMILES	HTT-AS promoter	DRV1 agonist	HTT prom inh
COc1cc(OC)cc(-c2nc(-c3cccc(C)c3)no2)c1	11µM*	8	61%
O=C(COc1ccccc1)NCCc1csc(-c2ccc(F)cc2)n1	-14%	120*	-19%
CCC(C)(C)c1ccc(CC(C)CN2C[C@@H](C)O[C@@H](C)C2)cc1 (stereo partly specified)	-11%	113*	-5%
O=C(COc1ccc(F)cc1)Nc1ccc2nc(SCc3ccccc3)sc2c1	5%	0	6%
O=C(C1CCC(CNS(=O)(=O)c2ccc(Br)s2)CC1)N1CCN(c2ccccc2)CC1 (stereo unspecified)	-29%	17	0%
CCc1nnc(NC(=O)CSc2nccn2Cc2ccc(F)cc2)s1	-11%	11	-7%
CCCCCCC[N+](CC)(CC)CCCCc1ccc(Cl)cc1	-42%	87*	?
Cc1cnc(CNC(=O)c2c(=O)c3ccc(N4CCCN(C)CC4)nc3n3c2sc2ccccc23)cn1	-23%[25.1 µM]	.	-12%[25.2 µM]
CSc1cccc(Nc2ncc3cc(-c4c(Cl)cccc4Cl)c(=O)n(C)c3n2)c1	0%	.	0%
Cc1cccc(-n2ncc3c(NC4CCCC4)ncnc32)c1	?	114*	4%
CC1(C)O[C@@H]2C[C@H]3[C@@H]4CCC5=CC(=O)C=C[C@]5(C)[C@@H]4[C@@H](O)C[C@]3(C)[C@]2(C(=O)CO)O1	-10%	6	-4%
C[C@H]1C[C@H](O)c2ccsc2S1(=O)=O	0%	-8	0%
COc1c(C)cnc(Cn2cnc3c(Cl)nc(N)nc32)c1C	-57%	.	?
CCn1c2c(c(=O)n3ncc(C(=O)Nc4cc(Cl)ccc4OC)c13)CN(Cc1ccc(OC)cc1)CC2	-19%	-17	-3%
CC[C@H]1OC(=O)[C@H](C)[C@@H](O[C@H]2C[C@@](C)(OC)[C@@H](O)[C@H](C)O2)[C@H](C)[C@@H](O[C@@H]2O[C@H](C)C[C@H](N(C)C)[C@@H]2O)[C@](C)(O)C[C@@H](C)CN(C)[C@H](C)[C@@H](O)[C@]1(C)O	-8%	.	-2%
O=C1Nc2ccccc2Oc2cc(Oc3ccccc3)ccc21	-7%	-14	-12%
Cc1cccc(N2CCN(C(=O)C3CCCN(S(=O)(=O)c4ccc5c(c4)oc(=O)n5C)C3)CC2)c1C (stereo unspecified)	-45%	6	5µM*
COC1=C2C[C@@H](C)C[C@H](OC)[C@@H](O)[C@@H](C)C=C(C)[C@H](OC(N)=O)[C@@H](OC)C=CC=C(C)C(=O)NC(=CC1=O)C2=O	-65%	.	?
CCCCN(CCCC)CC(O)Cn1cc(/C=C/C(=O)c2ccccc2)c2ccccc21 (stereo unspecified)	-38%	88*	-27%
COc1nnc(-c2ccc(N3CCCCC3)c(NC(=O)c3ccccc3Cl)c2)c2ccccc12	-87%	-5	11µM*
CCOC(=O)CC(NC(=O)CCc1c(C)nc2c(c(C)nn2-c2ccc(C)c(C)c2)c1C)c1ccc(C)cc1 (stereo unspecified)	-19%	-4	-13%
O=C(Cn1c(=O)nc(-c2ccccc2)c2cc(Cl)ccc21)NCCCc1ccccc1	-21%	94*	-9%
CC(C)CNc1ncnc2onc(-c3ccc(Cl)cc3)c12	-14%	90*	-17%
CCOC(=O)CSc1nc2ccccc2c(=O)n1CCc1ccc(OC)c(OC)c1	-55%	0	-17%
CCc1ccc(NC(=O)c2ccc(CNS(=O)(=O)c3ccc4c(c3)C(C)(C)C(=O)N4C)cc2)cc1	-16%	-5	?
SMILES	HTT-AS promoter	DRV1 agonist	HTT prom inh
Nc1cc(C(F)(F)F)ccc1S	-7%	31	-3%
Cc1cccc2nc(-c3cccnc3)c(Nc3ccc(C(C)C)cc3)n12	-33%	61*	?
Cc1cccc(NC(=O)CSc2nc3ccccc3c3nc(CCn4cncc4C)nn23)c1	-8%	14	-3%
CSc1cccc(NC(=O)c2ccc3c(c2)CCCN3S(C)(=O)=O)c1	?	10	-28%
Cc1ccc(Cn2c(C)c(CNCC(C)c3ccccc3)c(C(=O)O)c2C)cc1 (stereo unspecified)	-20%	75*	-26%
COc1ccc(-c2cc(C(F)(F)F)nc(SCC(=O)NCCc3ccccc3)n2)cc1	-9%	14	-10%
COc1ccc(Nc2c(-c3ccc(Cl)cc3)nc3cnccn23)cc1OC	-23%	97*	-14%
CCN(C(=O)CSc1ncc(S(=O)(=O)c2ccc(C)c(Cl)c2)c(=O)[nH]1)c1cccc(C)c1	-14%	75*	-24%
COc1cc(NS(=O)(=O)c2ccc3[nH]c4c(c3c2)CCCC4)cc(OC)c1OC	-55%	82*	?
COc1ccc(-c2cc3ncc(C)n3c(Nc3ncccc3C(N)=O)n2)cc1OC	.	-11	.
Clc1cccc(-n2ncc3c(NC4CCCCCC4)ncnc32)c1	?	?	-17%
CC(C=CC=C(C)C=CC1=C(C)CCCC1(C)C)=CC=CC=C(C)C=CC=C(C)C=CC1=C(C)CCCC1(C)C	-8%	.	7%
Cc1ccc(C(CC(=O)NCC2(c3ccccc3)CCCC2)c2ccccc2)c(O)c1 (stereo unspecified)	.	63*	.
CCCn1c(COc2cccc(C)c2)nc2ccccc21	-3%	-2	10%
COC(=O)CN1C(=O)C(C)(C)c2cc(S(=O)(=O)NCc3ccc(Cl)cc3)ccc21	-6%	8	-7%
COc1ccc(NC(=O)CCCN2C(=O)C(c3ccccc3)Oc3cccnc32)cc1OC (stereo unspecified)	-36%	76*	?
CCNC(=O)Nc1ccc2ncc(Nc3ccc(C)cc3)nc2n1	-1%	.	12%
Cc1ccc(CNC(=O)Cn2nc(N3CCN(c4ccccc4)CC3)ccc2=O)cc1	-21%	32	-23%
COc1ccc(S(=O)(=O)N2CCC(n3c(C)nc4cccnc43)CC2)cc1Cl	.	70*	.
CNC(=O)CN(CCN(CCN(CC(=O)[O-])CC(=O)NC)CC(=O)[O-])CC(=O)[O-].O.[Gd+3]	1%	12	5%
C=CC(=O)Nc1cccc(Sc2nc(Nc3ccc(N4CCN(C)CC4)cc3)ncc2Cl)c1	-23%	.	-16%
COc1cc2ncn(-c3cc(OCc4ccccc4C(F)(F)F)c(C(N)=O)s3)c2cc1OC	23%	.	-29%
Cc1ccc(CNC(=O)Cc2csc3ccccc23)cc1	?	85*	76%
COc1cc(C2CC(=O)Nc3c2c(C)nn3-c2nncc(-c3ccccc3)n2)cc(OC)c1OC (stereo unspecified)	-12%	5	-10%
O=C(COc1ccc2oc3c(c2c1)CCCC3)Nc1ccc(Cl)cc1	-28%	74*	-22%
COc1ccccc1NC(=O)c1ccc2c(Cl)c3c(nc2c1)CCCC3	5%	24	3%
CSc1nc2c([nH]c3ccccc32)c(=O)n1-c1ccc(F)cc1	-29%	?	-13%
Cc1ccccc1-c1nc2cc(NC(=O)Cc3ccc(Cl)cc3)ccc2o1	-7%	118*	1%
OC1CCC(Nc2ncc3nc(Nc4c(F)cc(F)cc4F)n([C@@H]4CCOC4)c3n2)CC1 (stereo partly specified)	-4%	.	-5%
